The nature of assay [1]: A CellTox Green Cytotoxicity Assay to monitor cytotoxicity in HEK293 cells - 40 hour (AID 1224871). Also: nearly all actives have a fitted effect of over 45% in size. In short, it runs like this: (§1)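 Each value comes from one timepoint of a single continuous run in which HEK293 cells with CellTox Green were exposed to compound for up to 40 h at 37 C, dye fluorescence rising with cell death.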
Assay [2] in a line: qHTS RealTime-Glo MT Cell Viability Assay in HEK293 cells - 16 hour (AID 1224872). Also: nearly all actives have a fitted effect of over 50% in size. Also: potency is read from the fitted curve at half-maximal effect. In short, it runs like this: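 HEK293 cells seeded with NanoLuc/prosubstrate reagent, rested 5 h at 37 C, then dosed and kept at 37 C up to 40 h. Nonlytic real-time luminescence from viable cells read at 0, 8, 16, 24, 32 and 40 h.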
In general terms: qHTS replaces the single test concentration by a dilution series.

The nature of assay [3]: qHTS RealTime-Glo MT Cell Viability Assay in HEK293 cells - 40 hour (AID 1224874). Also: nearly all actives have a fitted effect of over 50% in size. Also: potency is read from the fitted curve at half-maximal effect. The note with it: RealTime-Glo luminescence; max response: active compounds read low. In a few lines:
(§2)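 qHTS format; HEK293 cells with NanoLuc/prosubstrate reagent, 37 C/5% CO2 for 5 h pre-dosing; compounds 23 nL in DMSO; luminescence at each time point reflects viable cells.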

Assay [4] can be described thus: A CellTox Green Cytotoxicity Assay to monitor cytotoxicity in HEK293 cells - 24 hour (AID 1224875). Also: series mostly up to about 77 µM; nearly all actives have a fitted effect of over 45% in size. In a few lines: as §1
A short description of assay [5]: A CellTox Green Cytotoxicity Assay to monitor cytotoxicity in HepG2 cells - 16 hour (AID 1224876). Also: nearly all actives have a fitted effect of over 45% in size. In a few lines: (§3)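 Continuous culture of HepG2 cells with a membrane-impermeant DNA dye; rising fluorescence marks dead cells. Compound exposure lasted up to 40 h at 37 C, with reads every 8 h from 0 h.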
The nature of assay [6]: A CellTox Green Cytotoxicity Assay to monitor cytotoxicity in HepG2 cells - 24 hour (AID 1224878). Also: nearly all actives have a fitted effect of over 45% in size. In short, it runs like this:
as §3

Assay [7] in a line: A CellTox Green Cytotoxicity Assay to monitor cytotoxicity in HepG2 cells - 40 hour (AID 1224879). Also: nearly all actives have a fitted effect of over 40% in size. In a few lines:
as §3

The nature of assay [8]: qHTS RealTime-Glo MT Cell Viability Assay in HEK293 cells - 0 hour (AID 1224880). In a few lines:
as §2

Assay [9] can be described thus: qHTS RealTime-Glo MT Cell Viability Assay in HepG2 cells - 8 hour (AID 1224873). Also: nearly all actives have a fitted effect of over 55% in size. In a few lines:
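HepG2 cells mixed with RealTime-Glo MT reagents (NanoLuc plus cell-permeant prosubstrate) were seeded at 600 cells/well, incubated 5 h at 37 C/5% CO2, then pinned with compounds in DMSO; nonlytic luminescence tracked viability during 40 h treatment.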

A short description of assay [10]: qHTS RealTime-Glo MT Cell Viability Assay in HepG2 cells - 32 hour (AID 1224877). Also: nearly all actives have a fitted effect of over 55% in size. In short, it runs like this: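 HepG2 cells (600/well) were dispensed with RealTime-Glo reagents, incubated 5 h at 37 °C, then treated with compounds in DMSO for up to 40 h. Nonlytic NanoLuc luminescence reflecting viable cells was read at each stated time point.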

Records with an inconclusive call do not appear. Unmarked numbers belong to inactive results. Active and inactive are the calls of the source. Calls follow the shape of the dose curve; as a rule, active = well fitted curve in the direction sought with a large enough effect in the repeat runs; inconclusive = weak or mixed curves; inactive = no such curve, though single readings can be large; an effect the other way counts as inactive or inconclusive.
% is scaled to controls: 0 for no effect and ±100 for the full control effect.

Take `O=C(Nc1ccccc1)N(Cc1ccc(Cl)cc1)C1CCCC1`: the Potency entry in assay [1], in assay [4], in assay [5], in assay [6] and in assay [7] was “inactive” in each case. The Potency in [2] was 21.9 µM (active); in [3] it was 24.5 µM (active). For the same molecule, the call in [8] was inactive.
For `OC(c1ccc(F)cc1)(c1cncnc1)c1ccccc1Cl` (stereo unspecified), the Potency entry in assay [2], in assay [9], in assay [4], in assay [5], in assay [10] and in assay [6] was “inactive” throughout. Further, in assay [7], the Potency result was “inactive”. In addition, the max response in [3] is -29.2%. Further, the molecule was classed as inactive in assay [8].
`CCc1cc2c(s1)-n1c(C)nnc1CN=C2c1ccccc1Cl`: the Potency entry in assay [2], in assay [9], in assay [5], in assay [10] and in assay [7] was “inactive” throughout. Further, the max response in [3] is -28.6%. In [8], the result was inactive.
For `C#C[C@]1(O)C=C[C@H]2[C@@H]3CCC4=CC(=O)CC[C@@H]4[C@H]3CC[C@@]21CC`, the Potency entry in assay [1], in [9], in assay [4], in assay [5], in [10] and in [6] was “inactive” throughout. For the same molecule, in assay [7], the Potency entry is “inactive”. The result in assay [8] was inactive.
On to `Cc1ncc2n1-c1ccc(Cl)cc1C(c1ccccc1F)=NC2`, for which the Potency entry in assay [1], in [9], in assay [4], in [5], in [6] and in assay [7] was “inactive” throughout. Moreover, the Potency in assay [3] is 19 µM (active). Moreover, the result in assay [8] was inactive.
Regarding `CCC(C)n1c(=O)[nH]c(C)c(Br)c1=O` (stereo unspecified), the Potency entry in assay [1], in assay [2], in assay [9], in assay [5], in assay [6] and in assay [7] was “inactive” in each case. Further, in [8], the outcome was inactive.
On to `CC1COC2(c3ccccc3Cl)c3cc(Cl)ccc3NC(=O)CN12` (stereo unspecified), for which the Potency entry in [1], in assay [9], in assay [4], in [5], in [10] and in assay [6] was “inactive” in each case. Also, in assay [8], the molecule was classed as inactive.
On to `CC(C1CC1)C(O)(Cn1cncn1)c1ccc(Cl)cc1` (stereo unspecified), for which the Potency entry in [1], in assay [9], in [4], in assay [5], in assay [6] and in [7] was “inactive” throughout. Moreover, the call in [8] was inactive.
For `O=[N+]([O-])c1cccc2c([N+](=O)[O-])cccc12`, the Potency result in [1], in assay [9], in [4], in assay [5], in [10] and in assay [6] was “inactive” each time. Also, the Potency in assay [3] is 49.2 µM (active).
Consider `CCCCc1c(C)nc(NCC)[nH]c1=O`, for which the Potency result in assay [1], in assay [9], in [4], in assay [5] and in [10] was “inactive” each time. Moreover, the molecule was called inactive in [8].
Turning to `CC1(C)C(=O)NC(=O)NC1=O`, the Potency entry in [2], in assay [9], in assay [5], in assay [10] and in assay [6] was “inactive” throughout. Further, the max response in [3] is -10.9%. For the same molecule, in [8], the outcome was inactive.
On to `CC(C(O)c1ccccc1)N(C)C/C=C/c1ccccc1` (stereo unspecified), for which the Potency entry in [1], in assay [9], in assay [4], in assay [5] and in [10] was “inactive” throughout. Moreover, in assay [3], the max response was -19.6%. Besides, the molecule was called inactive in [8].
For the molecule `CC(COc1ccc(Oc2ccccc2)cc1)Oc1ccccn1` (stereo unspecified), the Potency entry in [1], in assay [9], in assay [4], in assay [5], in [10] and in assay [6] was “inactive” throughout. For the same molecule, the Potency result in [7] is “inactive”. Also, the result in assay [8] was inactive.
For the molecule `CC1(C(=O)Nc2ccc(O)c(Cl)c2Cl)CCCCC1`, the Potency entry in [9] and in [10] was “inactive” in each case. For the same molecule, the call in assay [8] was inactive.
`O=C(Cc1ccccc1)OCc1ccccc1`: the Potency entry in assay [2], in assay [9], in assay [5], in assay [10], in assay [6] and in assay [7] was “inactive” in each case. In assay [3], the max response is -18.6%.
Consider `Nc1cc(Cl)ccc1O`, for which the Potency entry in assay [1], in assay [9], in [4], in assay [5] and in [7] was “inactive” throughout. Further, the max response in assay [3] is -11.2%.
With `CC(C)(C)OC(=O)c1ncn2c1[C@@H]1CCCN1C(=O)c1c(Br)cccc1-2`, the Potency entry in assay [1], in assay [9], in [4], in assay [5], in assay [10] and in assay [7] was “inactive” each time. Further, the outcome in assay [8] was inactive.
For the molecule `Cc1ccccc1CO[C@@H]1C[C@@]2(C(C)C)CC[C@]1(C)O2`, the Potency entry in assay [2], in assay [9], in [5], in assay [10], in assay [6] and in assay [7] was “inactive” throughout. Further, in assay [3], the max response was -15.4%.
